# Assay results as given in PubChem BioAssay (Tox21).
# Inconclusive results are not listed. A call without a number means that no potency is given here. Unmarked numbers belong to inactive results. Active and inactive are the calls of the source. Unless noted, calls follow the shape of the dose curve; as a rule, active = well fitted curve in the direction sought with a large enough effect in the repeat runs; inconclusive = weak or mixed curves; inactive = no such curve, though single readings can be large; an effect the other way counts as inactive or inconclusive.
# What was measured:
# [1] = biological target: Retinoic acid receptor RXR-alpha (Homo sapiens) (UniProt P19793); assay: qHTS assay to identify small molecule agonists of the RXR signaling pathway (AID 1159527; calls by dose curve; also: nearly all actives have a fitted effect of over 35% in size; also: potency is read from the fitted curve at half-maximal effect)
# Method in brief: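 Reporter activation is measured as beta-lactamase activity via FRET substrate cleavage (emission 460/530 nm) in HEK 293T cells expressing an RXR-alpha-driven bla construct, following 16 hr compound exposure at 37 C.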
# [2] = qHTS assay to identify small molecule agonists of the RXR signaling pathway - cell viability counter screen (AID 1159529); also: series mostly up to about 77 µM; nearly all actives have a fitted effect of over 50% in size
# Method in brief: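 Tox21 10K compounds were tested for cytotoxicity against GeneBLAzer RXR-alpha HEK 293T cells grown in 2% charcoal-stripped FBS. Exposure lasted 16 hr at 37 C, 5% CO2; viability read by CellTiter-Glo luminescence.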
# [3] = qHTS assay to identify small molecule antagonists of the retinoid acid receptor (RAR) signaling pathway - cell viability counter screen (AID 1159551); also: nearly all actives have a fitted effect of over 35% in size
# Method in brief: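 Cytotoxicity counter screen: ATP content quantified by CellTiter-Glo luminescence in C3RL4 cells treated 6 hr at 37 C with compound and retinol (1 uM final). Cells plated at 1,000/well and cultured overnight before dosing.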
# [4] = qHTS assay to identify small molecule antagonists of the retinoic acid receptor (RAR) signaling pathway (AID 1159552; also: nearly all actives have a fitted effect of over 50% in size)
# Method in brief: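 Overnight-plated C3RL4 reporter cells get compound, then retinol to 1 uM final; plates sit 6 hr at 37 C, 5% CO2. A luciferase reagent is added and light output recorded after 30 min at room temperature.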
# [5] = qHTS assay to identify small molecule agonists of the retinoic acid receptor (RAR) signaling pathway (AID 1159553); also: potency is read from the fitted curve at half-maximal effect
# Method in brief: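 Luminescence was measured 30 min after luciferase reagent addition at room temperature. Before that, C3RL4 reporter cells (1,000 per well, plated overnight) were treated with compound for 6 hr at 37 C and 5% CO2.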
# [6] = qHTS assay to identify small molecule agonists of the constitutive androstane receptor (CAR) signaling pathway - cell viability counter screen (AID 1224836); also: series mostly up to about 92 µM; nearly all actives have a fitted effect of over 45% in size
# Method in brief: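 Fluorescence from CellTiter-Fluor indicates live cells after 23 h exposure. The human hepatoma line expresses hCAR and a CYP2B6-2.2kb reporter. Incubation medium contains 0.75 uM PK11195 (final).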
# [7] = qHTS assay to identify small molecule antagonists of the constitutive androstane receptor (CAR) signaling pathway - cell viability counter screen (AID 1224837); also: series mostly up to about 92 µM; nearly all actives have a fitted effect of over 45% in size
# Method in brief: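 Cytotoxicity counter-screen: CellTiter-Fluor fluorescence after 23 h compound exposure (15-point qHTS) in double-stable HepG2-CYP2B6-hCAR cells, with 50 nM CITCO added.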
# [8] = biological target: Nuclear receptor subfamily 1 group I member 3 (Homo sapiens) (UniProt Q14994); assay: qHTS assay to identify small molecule antagonists of the constitutive androstane receptor (CAR) signaling pathway (AID 1224838);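 also: HepG2 cells stably expressing hCAR with CYP2B6 luciferase reporter stimulated by CITCO; nearly all actives have a fitted effect of over 40% in size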
# Method in brief: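 Antagonism measured as luciferase signal (ONE-Glo, 30 min, room temperature) in CAR-stimulated cells: HepG2-CYP2B6-hCAR double-stable line exposed 24 hr at 37 C to compound in a 15-point series plus 50 nM CITCO.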
# [9] = qHTS assay to identify small molecule antagonists of the estrogen related receptor signaling pathway with the pleiotropic PPARgamma coactivator (PGC) from Tox21 10K library - cell viability counter screen (AID 1224840; active = well fitted cell-killing curve with a large enough effect in the repeat runs, not every such curve was filed as active; also: nearly all actives have a fitted effect of over 40% in size)
# Method in brief: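 Counter-screen for cytotoxicity: after 17.5 h compound exposure at 37 C, CellTiter-Fluor reagent added to PGC/ERR cells for 30 min and fluorescence read. Cells were seeded at 2,000 per well 6 h before dosing.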
# [10] = qHTS assay to identify small molecule antagonists of the estrogen related receptor (ERR) signaling pathway - cell viability counter screen (AID 1224818);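 also: series mostly up to about 46 µM; viability measured after 17.5 h of compound exposure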
# Method in brief: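 Cytotoxicity counter screen: fluorescence from CellTiter-Fluor, added after 17.5 h compound exposure at 37 C and read 30 min later. ERR cell line seeded at 2,000 cells/well, preincubated 6 h before dosing.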
# [11] = qHTS assay to identify small molecule antagonists of the estrogen related receptor (ERR) signaling pathway (AID 1224819;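 also: luminescence from an ERR-driven luciferase reporter measured with One-Glo reagent; series mostly up to about 46 µM; nearly all actives have a fitted effect of over 50% in size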)
# Method in brief: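 LOPAC library screened for antagonism as reduced One-Glo luminescence in ERR reporter cells (2,000/well). Compounds were added after 6 h pre-incubation and left 18 h at 37C; reading followed a 30 min room-temperature reagent step.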
# [12] = tested on: estrogen-related receptor alpha (ERRalpha) with PGC-1alpha coactivator, human; assay: qHTS assay to identify small molecule antagonists of the estrogen related receptor signaling pathway with the pleiotropic PPARgamma coactivator (PGC) (AID 1224821; calls by dose curve;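 also: series mostly up to about 46 µM; lower luminescence signal means antagonism of PGC/ERR signalling; nearly all actives have a fitted effect of over 50% in size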)
# Method in brief: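 A PGC/ERR cell line supplied by NTP is seeded, allowed 6 h at 37 C, and treated with test compounds in DMSO for 18 h. Signal is then measured as luciferase luminescence using One-Glo.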
# [13] = qHTS assay to identify small molecule antagonists of the estrogen related receptor signaling pathway with the pleiotropic PPARgamma coactivator (PGC) cell viability counter screen (AID 1224822; also: series mostly up to about 46 µM)
# Method in brief: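 Viability counter-screen read by fluorescence intensity after 30 min with CellTiter-Fluor at 37 C; PGC/ERR reporter cells were exposed to compounds for 17.5 h at 37 C following a 6 h preincubation.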
# [14] = biological target: Luciferin 4-monooxygenase (Photinus pyralis) (UniProt P08659); assay: qHTS assay to identify small molecule inhibitors of firefly luciferase (AID 1224835); also: series mostly up to about 120 µM; nearly all actives have a fitted effect of over 25% in size
# Method in brief: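 Quantitative HTS format; KM concentrations of both substrates. Purified P. pyralis FLuc activity quantified from luminescence images.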
# [15] = biological target: Nuclear receptor subfamily 1 group I member 3 (Homo sapiens) (UniProt Q14994); assay: qHTS assay to identify small molecule agonists of the constitutive androstane receptor (CAR) signaling pathway (AID 1224839);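 also: HepG2 cells stably carrying human CAR and a CYP2B6 luciferase reporter; series mostly up to about 92 µM; nearly all actives have a fitted effect of over 15% in size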
# Method in brief: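 Stable hCAR/CYP2B6-2.2kb HepG2 line in DMEM with 10% FBS; compounds (15 concentrations) and 0.75 uM PK11195 final, 24 h at 37 C/5% CO2, then ONE-Glo luminescence after 30 min.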
# [16] = qHTS assay to identify small molecule antagonists of the estrogen related receptor signaling pathway with the pleiotropic PPARgamma coactivator (PGC) from Tox21 10K library (AID 1224841; call rule not given here; also: potency is read from the fitted curve at half-maximal effect)
# Method in brief: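 Luminescence (One-Glo, 30 min at room temperature) after 18 h compound treatment at 37 C of PGC/ERR reporter cells plated at 2,000 cells/well and settled 6 h beforehand.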
# [17] = qHTS assay to identify small molecule agonists of the estrogen related receptor signaling pathway with the pleiotropic PPARgamma coactivator (PGC) from Tox21 10K library (AID 1224842); also: nearly all actives have a fitted effect of over 15% in size
# Method in brief: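 PGC/ERR reporter cells (NTP line) were seeded 2,000 per well, rested 6 h at 37 C/5% CO2, then pin-dosed with compounds in DMSO for 18 h at 37 C; luciferase read by One-Glo luminescence after 30 min at room temperature.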
# [18] = biological target: Thyrotropin receptor (Homo sapiens) (UniProt P16473); assay: qHTS assay to identify small molecule agonists of the thyroid stimulating hormone receptor (TSHR) signaling pathway (AID 1224843; calls by dose curve; also: nearly all actives have a fitted effect of over 45% in size)
# Method in brief: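 Compounds are titrated over 15 concentrations, in triplicate, onto TSHR-HEK293 cells seeded at 800/well. Plates sit 30 min at room temperature before cAMP-d2 and anti-cAMP cryptate are added; signal is read after a further hour.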
# [19] = qHTS assay to identify small molecule antagonists of the estrogen related receptor (ERR) signaling pathway from Tox21 library - cell viability counter screen (AID 1224834); also: nearly all actives have a fitted effect of over 30% in size
# Method in brief: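 CellTiter-Fluor fluorescence, read after 30 min at 37 C, measures viability of ERR cells. Cells plated at 2,000/well and incubated 6 h before pin-tool compound addition, then exposed 17.5 hours at 37 C.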
# Sequence of Retinoic acid receptor RXR-alpha (Homo sapiens) (P19793 whole entry, looked up): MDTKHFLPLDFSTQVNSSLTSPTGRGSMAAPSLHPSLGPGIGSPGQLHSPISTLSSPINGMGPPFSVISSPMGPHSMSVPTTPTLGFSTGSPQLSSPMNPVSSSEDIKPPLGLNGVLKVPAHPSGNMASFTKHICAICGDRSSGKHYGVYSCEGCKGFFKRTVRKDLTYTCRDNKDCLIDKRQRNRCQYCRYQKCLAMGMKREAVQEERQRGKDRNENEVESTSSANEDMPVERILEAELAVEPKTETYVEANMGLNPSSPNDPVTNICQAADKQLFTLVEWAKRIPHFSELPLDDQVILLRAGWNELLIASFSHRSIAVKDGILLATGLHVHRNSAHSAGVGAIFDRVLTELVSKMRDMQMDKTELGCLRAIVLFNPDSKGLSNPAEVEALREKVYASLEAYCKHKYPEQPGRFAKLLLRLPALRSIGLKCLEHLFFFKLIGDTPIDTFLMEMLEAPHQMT
# Sequence of Luciferin 4-monooxygenase (Photinus pyralis) (P08659 whole entry, looked up): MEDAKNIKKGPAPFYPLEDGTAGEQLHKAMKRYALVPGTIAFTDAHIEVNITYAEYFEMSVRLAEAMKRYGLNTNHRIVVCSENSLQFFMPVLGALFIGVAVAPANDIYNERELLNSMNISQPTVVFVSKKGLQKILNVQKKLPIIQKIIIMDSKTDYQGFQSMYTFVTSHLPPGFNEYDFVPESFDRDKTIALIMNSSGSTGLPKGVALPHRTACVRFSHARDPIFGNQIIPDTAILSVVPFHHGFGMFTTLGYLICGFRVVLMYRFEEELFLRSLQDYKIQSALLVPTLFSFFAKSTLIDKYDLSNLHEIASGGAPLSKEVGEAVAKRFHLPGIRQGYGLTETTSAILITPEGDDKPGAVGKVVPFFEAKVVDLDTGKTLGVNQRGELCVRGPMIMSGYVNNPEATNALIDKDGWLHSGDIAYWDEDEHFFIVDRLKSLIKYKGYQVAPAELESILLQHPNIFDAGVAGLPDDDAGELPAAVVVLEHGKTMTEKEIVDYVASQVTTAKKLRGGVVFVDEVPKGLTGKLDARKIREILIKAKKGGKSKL
# Sequence of Nuclear receptor subfamily 1 group I member 3 (Homo sapiens) (Q14994 whole entry, looked up): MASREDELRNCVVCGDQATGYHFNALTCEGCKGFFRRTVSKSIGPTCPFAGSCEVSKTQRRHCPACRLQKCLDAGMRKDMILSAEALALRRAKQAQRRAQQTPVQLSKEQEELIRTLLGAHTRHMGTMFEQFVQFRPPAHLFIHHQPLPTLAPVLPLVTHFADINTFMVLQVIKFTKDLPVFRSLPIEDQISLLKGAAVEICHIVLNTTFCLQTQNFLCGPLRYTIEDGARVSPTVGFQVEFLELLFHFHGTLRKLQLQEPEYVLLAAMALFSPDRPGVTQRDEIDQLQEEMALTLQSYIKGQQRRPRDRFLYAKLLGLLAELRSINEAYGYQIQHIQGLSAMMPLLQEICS
# Sequence of Thyrotropin receptor (Homo sapiens) (P16473 whole entry, looked up): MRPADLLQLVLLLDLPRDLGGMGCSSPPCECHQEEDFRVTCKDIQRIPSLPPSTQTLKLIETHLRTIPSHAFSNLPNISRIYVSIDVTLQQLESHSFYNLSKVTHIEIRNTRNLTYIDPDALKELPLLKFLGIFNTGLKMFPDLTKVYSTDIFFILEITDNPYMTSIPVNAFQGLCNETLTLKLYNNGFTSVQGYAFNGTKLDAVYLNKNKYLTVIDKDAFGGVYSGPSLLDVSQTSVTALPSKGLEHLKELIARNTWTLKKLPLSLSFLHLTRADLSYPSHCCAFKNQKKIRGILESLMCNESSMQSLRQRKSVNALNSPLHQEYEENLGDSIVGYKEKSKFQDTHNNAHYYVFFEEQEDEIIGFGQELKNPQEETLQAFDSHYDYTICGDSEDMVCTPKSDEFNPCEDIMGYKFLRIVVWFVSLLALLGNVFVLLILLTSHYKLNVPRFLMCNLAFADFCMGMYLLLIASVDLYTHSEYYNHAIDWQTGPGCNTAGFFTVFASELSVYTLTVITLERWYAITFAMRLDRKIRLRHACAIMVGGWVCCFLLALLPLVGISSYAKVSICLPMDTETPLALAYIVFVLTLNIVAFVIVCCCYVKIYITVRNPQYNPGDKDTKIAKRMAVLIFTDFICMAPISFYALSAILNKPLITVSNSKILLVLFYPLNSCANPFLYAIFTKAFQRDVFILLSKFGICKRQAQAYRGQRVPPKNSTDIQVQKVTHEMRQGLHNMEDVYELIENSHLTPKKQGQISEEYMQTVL
SMILES,Potency [1],outcome [2],outcome [3],outcome [4],Potency [5],Potency [6],Potency [7],outcome [8],outcome [9],outcome [10],outcome [11],outcome [12],outcome [13],Potency [14],Potency [15],Potency [16],outcome [17],Potency [18],Potency [19]
C[C@@H]1O[C@@H](O[C@@H]2[C@@H](O)[C@H](OCCc3ccc(O)c(O)c3)O[C@H](CO[C@@H]3O[C@H](CO)[C@@H](O)[C@H](O)[C@H]3O)[C@H]2OC(=O)/C=C/c2ccc(O)c(O)c2)[C@H](O)[C@H](O)[C@H]1O,inactive,inactive,inactive,inactive,inactive,inactive,inactive,inactive,inactive,,,,,,,,,,
O=C(NCCN1CCOCC1)c1ccc(Cl)cc1,inactive,inactive,inactive,inactive,,inactive,inactive,inactive,inactive,inactive,inactive,inactive,inactive,inactive,inactive,inactive,inactive,inactive,
CC(C)=CCOC(=O)c1ccccc1,inactive,inactive,inactive,inactive,inactive,,inactive,,inactive,,,,,,,inactive,inactive,inactive,
N[C@@H](CCC(=O)Nc1ccc([N+](=O)[O-])cc1)C(=O)O,inactive,inactive,inactive,inactive,inactive,,,inactive,inactive,,,,,inactive,inactive,inactive,inactive,inactive,
CCOCCOC(=O)/C=C/c1ccc(OC)cc1,inactive,inactive,inactive,inactive,33.5 µM (active),inactive,inactive,inactive,inactive,,,,,,,,,inactive,inactive
CCOCCOCCOCC,inactive,inactive,inactive,inactive,,inactive,inactive,inactive,inactive,,,,,inactive,inactive,,,,inactive
Nc1ncnc(Nc2ccccc2)n1,inactive,inactive,inactive,inactive,,inactive,inactive,inactive,inactive,,,,,inactive,,,,inactive,inactive
CCCOC(=O)C(C)O (stereo not given),inactive,inactive,inactive,inactive,,inactive,inactive,inactive,inactive,,,,,inactive,inactive,,,inactive,inactive
NCCN1CCOCC1,inactive,inactive,inactive,inactive,inactive,inactive,inactive,,inactive,,,,,,,,,inactive,
CCCCCOC(=O)CCC,inactive,inactive,inactive,inactive,,inactive,inactive,inactive,inactive,,,,,inactive,inactive,inactive,inactive,inactive,inactive
COc1cc(N)ccc1C,inactive,inactive,inactive,inactive,inactive,inactive,inactive,inactive,inactive,,,,,inactive,,1.52 µM (active),inactive,inactive,
Cc1ccc2c(c1)OCC(=O)CO2,inactive,inactive,inactive,inactive,,inactive,inactive,inactive,inactive,,,,,inactive,inactive,inactive,,inactive,inactive
CC1=C(C(=O)O)N2C(=O)[C@@H](NC(=O)[C@H](N)c3ccc(O)cc3)[C@H]2SC1,inactive,inactive,inactive,inactive,inactive,,inactive,inactive,inactive,,,,,,inactive,,,inactive,inactive
Cc1cc(NC(=O)C2=C(O)c3ccccc3S(=O)(=O)N2C)no1,inactive,inactive,inactive,inactive,inactive,inactive,inactive,,inactive,,,,,,,,,inactive,inactive
Cc1ccc2ccc(Cl)cc2n1,inactive,inactive,inactive,inactive,inactive,inactive,inactive,,inactive,,,,,,,,,inactive,inactive
CC(N)C(=O)OC(C)(C)Cc1ccc(Cl)cc1 (stereo not given),inactive,inactive,inactive,inactive,inactive,inactive,inactive,inactive,,,,,,inactive,inactive,,,inactive,
CCCCNc1ccc(C(=O)OCCN(C)C)cc1,inactive,inactive,inactive,inactive,,inactive,inactive,inactive,inactive,inactive,,,inactive,inactive,,,,inactive,inactive
CCCCCCCCCCl,inactive,inactive,inactive,inactive,inactive,inactive,inactive,,inactive,,,,,,,inactive,inactive,inactive,inactive
CC(COC(C)(C)C)OCCCO (stereo not given),11 µM (active),inactive,inactive,inactive,inactive,inactive,inactive,inactive,inactive,,,,,inactive,inactive,inactive,inactive,inactive,
CC(CN)CC(C)(C)CCN (stereo not given),inactive,inactive,inactive,inactive,inactive,inactive,inactive,inactive,inactive,,,,,inactive,inactive,,,inactive,
